# Reference: PubChem BioAssay (NCATS)
# Inconclusive results are not listed. Unmarked numbers belong to inactive results. Calls of active or inactive are those of the source. The call rests on the fitted dose curve; in most records, active means well fitted curve in the direction sought with a large enough effect; inconclusive means small, poorly fitted or top-dose-only effect, or another doubt; inactive means no such curve, though single readings can be large; an effect the other way counts as inactive or inconclusive.
# Target: Luciferin 4-monooxygenase (Photinus pyralis) (UniProt P08659)
# Assay: Biochemical firefly luciferase enzyme assay for NPC (AID 624030);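 on activity change, negative = inhibition: purified P. pyralis luciferase at 10 nM with luciferin and ATP substrate; 0% = DMSO and -100% = full luciferase inhibition by PTC124 control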
# Details: purified P. pyralis luciferase, luminescence, 5 min; series mostly up to 58.6 µM; activity change, negative = inhibition: at the top concentration
# In short: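 Purified P. pyralis luciferase at 10 nM in 50 mM Tris Acetate (final), luminescence read within 5 minutes of enzyme addition to compounds. Activity normalised to PTC124 versus DMSO; concentration-response curves classed by r2, magnitude and activity.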
# Further: nearly all actives have a fitted effect of over 70% in size.
# Potency means the concentration at half of the fitted maximal effect.
# Chain of Luciferin 4-monooxygenase (Photinus pyralis) (P08659 whole entry, looked up): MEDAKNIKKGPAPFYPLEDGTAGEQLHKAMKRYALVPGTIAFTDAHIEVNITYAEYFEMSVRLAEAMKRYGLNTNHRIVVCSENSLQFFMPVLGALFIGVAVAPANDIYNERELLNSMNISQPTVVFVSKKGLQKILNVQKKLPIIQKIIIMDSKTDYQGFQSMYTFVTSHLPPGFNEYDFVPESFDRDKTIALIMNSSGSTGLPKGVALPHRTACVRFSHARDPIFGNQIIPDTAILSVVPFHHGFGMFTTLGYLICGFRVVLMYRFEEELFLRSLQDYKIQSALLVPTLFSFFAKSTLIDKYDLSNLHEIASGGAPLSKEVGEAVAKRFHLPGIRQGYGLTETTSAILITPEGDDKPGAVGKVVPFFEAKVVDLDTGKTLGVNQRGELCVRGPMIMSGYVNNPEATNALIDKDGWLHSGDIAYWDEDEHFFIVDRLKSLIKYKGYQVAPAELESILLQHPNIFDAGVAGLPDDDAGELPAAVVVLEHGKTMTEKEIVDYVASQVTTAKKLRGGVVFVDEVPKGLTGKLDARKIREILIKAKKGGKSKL
Structure (SMILES),"activity change, negative = inhibition",Potency
CN(C)CCCN1c2ccccc2CCc2ccc(Cl)cc21,10.4%,
OCCN(CCO)c1nc(N2CCCCC2)c2nc(N(CCO)CCO)nc(N3CCCCC3)c2n1,-0.469%,
CN1CCC(=C2c3ccccc3C=Cc3ccccc32)CC1,6.24%,
Clc1ccccc1C(c1ccccc1)(c1ccccc1)n1ccnc1,-0.222% [at 24.9 µM],
NC(=O)NO,1.47%,
CCCCc1oc2ccccc2c1C(=O)c1cc(I)c(OCCN(CC)CC)c(I)c1,,inactive
Cc1cc(C(C)(C)C)c(O)c(C)c1CC1=NCCN1,5.61%,
CC12CC3CC(C)(C1)CC(N)(C3)C2,0.693%,
Clc1ccc2c(c1)C(N1CCNCC1)=Nc1ccccc1O2,-0.554%,
Cc1ccc(C(=O)Nc2ccc(S(=O)(=O)O)c3cc(S(=O)(=O)O)cc(S(=O)(=O)O)c23)cc1NC(=O)c1cccc(NC(=O)Nc2cccc(C(=O)Nc3cc(C(=O)Nc4ccc(S(=O)(=O)O)c5cc(S(=O)(=O)O)cc(S(=O)(=O)O)c45)ccc3C)c2)c1,,11.4 µM (active)
COc1cc2nc(N3CCN(C(=O)c4ccco4)CC3)nc(N)c2cc1OC,-10.5%,
O=C1Cc2cc(CCN3CCN(c4nsc5ccccc45)CC3)c(Cl)cc2N1,-4.09%,
Cc1cc(C(C)(C)C)cc(C)c1CC1=NCCN1,10.4% [at 24.9 µM],
CNCCCC12CCC(c3ccccc31)c1ccccc12,11.5%,
CC1(CN2CCC(n3c(=O)[nH]c4ccccc43)CC2)OCc2ccccc2-n2cccc21 (stereo unspecified),-0.322%,
Cc1cnc(C(=O)NCCc2ccc(S(=O)(=O)NC(=O)NC3CCCCC3)cc2)cn1,-3.22%,

Structure (SMILES),"activity change, negative = inhibition",Potency
Nc1nnc(-c2cccc(Cl)c2Cl)c(N)n1,15.6%,
COc1ccc(CCN(C)CCCC(C#N)(c2ccc(OC)c(OC)c2)C(C)C)cc1OC (stereo unspecified),4.25%,
COC(=O)Nc1nc2ccc(C(=O)c3cccs3)cc2[nH]1,-17.2%,
CS(=O)(=O)Nc1ccc([N+](=O)[O-])cc1Oc1ccccc1,-0.404% [at 24.9 µM],
CN(C)C(=N)N=C(N)N,-0.272% [at 24.9 µM],
CN(CCOc1ccc(NS(C)(=O)=O)cc1)CCc1ccc(NS(C)(=O)=O)cc1,-0.0423%,
Clc1ccc2nsnc2c1NC1=NCCN1,-2.15%,
CN1CCN2c3ccccc3Cc3ccccc3C2C1 (stereo unspecified),1.53%,
Cc1ccccc1N1C(=O)c2cc(S(N)(=O)=O)c(Cl)cc2NC1C (stereo unspecified),-4.86%,
O=C1c2c(O)ccc(O)c2C(=O)c2c(NCCNCCO)ccc(NCCNCCO)c21,-5.49% [at 24.9 µM],
O=C1N(c2ccccc2)c2ccccc2C1(Cc1ccncc1)Cc1ccncc1,-2.21%,
CN1C(C(=O)Nc2ccccn2)=C(O)c2ccccc2S1(=O)=O,-3.96% [at 24.9 µM],
CC(C)NCC(O)COc1ccc(CCOCC2CC2)cc1 (stereo unspecified),-1.59%,
O=C(c1ccc(F)cc1)C1CCN(CCn2c(=O)[nH]c3ccccc3c2=O)CC1,-0.384%,
NC12CC3CC(CC(C3)C1)C2,8.47%,

# Test system: not listed separately
# Assay: S16 Schwann cell viability assay (CellTiter-Glo assay) (AID 624031);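 on activity change, negative = cytotoxicity: cellular ATP luminescence as a viability measure; plate controls were DMSO-treated cells for no effect and cell-free wells for full effect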
# Details: S16 rat Schwann cells viability, 24 h; series mostly up to 57.5 µM; activity change, negative = cytotoxicity: at the top concentration
# In short: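 Native S16 Schwann cells (rat), serum-containing medium, overnight attachment then 24 h drug exposure at 37 °C/5% CO2. CellTiter-Glo ATP signal; normalized to cell-free and vehicle wells.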
Structure (SMILES),Potency,"activity change, negative = cytotoxicity"
CN(C)CCCN1c2ccccc2CCc2ccc(Cl)cc21,20.3 µM (active),
OCCN(CCO)c1nc(N2CCCCC2)c2nc(N(CCO)CCO)nc(N3CCCCC3)c2n1,,-18%
Clc1ccccc1C(c1ccccc1)(c1ccccc1)n1ccnc1,,5.59% [at 25.7 µM]
NC(=O)NO,,3.65%
CCCCc1oc2ccccc2c1C(=O)c1cc(I)c(OCCN(CC)CC)c(I)c1,32.2 µM (active),
Cc1cc(C(C)(C)C)c(O)c(C)c1CC1=NCCN1,,-14%
CC12CC3CC(C)(C1)CC(N)(C3)C2,,-1.95%
Cc1ccc(C(=O)Nc2ccc(S(=O)(=O)O)c3cc(S(=O)(=O)O)cc(S(=O)(=O)O)c23)cc1NC(=O)c1cccc(NC(=O)Nc2cccc(C(=O)Nc3cc(C(=O)Nc4ccc(S(=O)(=O)O)c5cc(S(=O)(=O)O)cc(S(=O)(=O)O)c45)ccc3C)c2)c1,,0%
Cc1cc(C(C)(C)C)cc(C)c1CC1=NCCN1,,-27.9% [at 25.7 µM]
CNCCCC12CCC(c3ccccc31)c1ccccc12,32.2 µM (active),
Cc1cnc(C(=O)NCCc2ccc(S(=O)(=O)NC(=O)NC3CCCCC3)cc2)cn1,,4.84%
Nc1nnc(-c2cccc(Cl)c2Cl)c(N)n1,,-13.5%
COc1ccc(CCN(C)CCCC(C#N)(c2ccc(OC)c(OC)c2)C(C)C)cc1OC (stereo unspecified),,6.87%
COC(=O)Nc1nc2ccc(C(=O)c3cccs3)cc2[nH]1,,-13%
CS(=O)(=O)Nc1ccc([N+](=O)[O-])cc1Oc1ccccc1,,-2.14% [at 25.7 µM]
CN(C)C(=N)N=C(N)N,,-2.01% [at 25.7 µM]
CN(CCOc1ccc(NS(C)(=O)=O)cc1)CCc1ccc(NS(C)(=O)=O)cc1,,2.93%
Clc1ccc2nsnc2c1NC1=NCCN1,,-5.33%
CN1CCN2c3ccccc3Cc3ccccc3C2C1 (stereo unspecified),,0.708%
O=C1c2c(O)ccc(O)c2C(=O)c2c(NCCNCCO)ccc(NCCNCCO)c21,,17.7% [at 25.7 µM]
O=C1N(c2ccccc2)c2ccccc2C1(Cc1ccncc1)Cc1ccncc1,,1.23%
CN1C(C(=O)Nc2ccccn2)=C(O)c2ccccc2S1(=O)=O,,0.0698% [at 25.7 µM]
CC(C)NCC(O)COc1ccc(CCOCC2CC2)cc1 (stereo unspecified),,-14.5%
O=C(c1ccc(F)cc1)C1CCN(CCn2c(=O)[nH]c3ccccc3c2=O)CC1,,14.4%
NC12CC3CC(CC(C3)C1)C2,,-0.437%
